# Test results taken from PubChem BioAssay AID1479146 (National Center for Advancing Translational Sciences (NCATS), 2020).
# Inconclusive results are not listed. A number with no mark means an inactive call. Calls of active or inactive are those of the source. Calls follow the shape of the full dose curve.
# Assay: Confirmatory qHTS for Huh7 cytotoxicity: counterscreen for inhibitors of MERS-S pseudo-typed particle cell entry
# Conditions: viability; series mostly up to 57.1 µM; activity change, negative = cytotoxicity: at the top concentration
Structure (SMILES),"activity change, negative = cytotoxicity",Potency
CN1CCC(=C2c3ccccc3C=Cc3ccccc32)CC1,-2%,
O=C1c2c(O)ccc(O)c2C(=O)c2c(NCCNCCO)ccc(NCCNCCO)c21,,17.1 µM (active)
CCCCCCNC(=O)n1cc(F)c(=O)[nH]c1=O,-9.95%,
c1ccc2c(c1)Sc1ccccc1N2CC1CN2CCC1CC2 (configuration not stated),,30.4 µM (active)
N/C(=N\N=C\c1ccc(Cl)cc1)N/N=C/c1ccc(Cl)cc1,-18.1%,
Cc1cn([C@H]2C[C@H](N=[N+]=[N-])[C@@H](CO)O2)c(=O)[nH]c1=O,-4.83%,
CC(C)OC(=O)OCOP(=O)(CO[C@H](C)Cn1cnc2c(N)ncnc21)OCOC(=O)OC(C)C,-12.7%,
COc1cc([C@@H]2c3cc4c(cc3C(O[C@@H]3O[C@@H]5CO[C@@H](c6cccs6)OC5[C@H](O)[C@H]3O)C3COC(=O)[C@@H]32)OCO4)cc(OC)c1O (some centres not stated),,5.41 µM (active)
O=c1c(C2CC(c3ccc(-c4ccc(Br)cc4)cc3)Cc3ccccc32)c(O)sc2ccccc12 (configuration not stated),3.5%,
C[n+]1c2cc(N)ccc2cc2ccc(N)cc21 (tested in a mixture with another compound),,3.83 µM (active)
CC[C@@H]([C@H](C)O)n1ncn(-c2ccc(N3CCN(c4ccc(OC[C@@H]5CO[C@@](Cn6cncn6)(c6ccc(F)cc6F)C5)cc4)CC3)cc2)c1=O,-5.11%,
CCN1CCN(Cc2ccc(Nc3ncc(F)c(-c4cc(F)c5nc(C)n(C(C)C)c5c4)n3)nc2)CC1,,8.57 µM (active)
CCc1c2c(nc3ccc(OC(=O)N4CCC(N5CCCCC5)CC4)cc13)-c1cc3c(c(=O)n1C2)COC(=O)[C@]3(O)CC,0%,
CCCCCCCCCCCCOCCOCCOCCOCCOCCOCCOCCOCCOCCO,-10.8%,
CCCCN=C(N)N=C(N)N,0.478%,
O=C(Nc1ccc([N+](=O)[O-])cc1Cl)c1cc(Cl)ccc1O,,3.83 µM (active)
CC(C)C(=O)Oc1ccc(CO)cc1[C@H](CCN(C(C)C)C(C)C)c1ccccc1,-16.1%,
C[C@]12CC[C@H](O)C[C@H]1CCC1C2CC[C@]2(C)[C@@H](c3ccc(=O)oc3)C[C@H]3O[C@]132 (some centres not stated),,15.2 µM (active)
CN(C)CCC=C1c2ccccc2C(C)(C)c2ccccc21,-3.85%,
Cc1cc(-n2c(=O)[nH]c(=O)n(C)c2=O)ccc1Oc1ccc(S(=O)(=O)C(F)(F)F)cc1,-28%,
CCCCCCOC(=O)NC(=N)c1ccc(NCc2nc3cc(C(=O)N(CCC(=O)OCC)c4ccccn4)ccc3n2C)cc1,0%,
CCCN1C[C@H](C)[C@@H](O)[C@](C)(O)[C@@H](CC)OC(=O)[C@H](C)[C@@H](O[C@H]2C[C@@](C)(OC)[C@@H](O)[C@H](C)O2)C(C)[C@@H](O[C@@H]2O[C@H](C)C[C@H](N(C)C)[C@H]2O)[C@](C)(O)C[C@H]1C (some centres not stated),-7.32%,
CC(C)(C)NC(=O)[C@H]1CC[C@H]2[C@@H]3CC[C@H]4NC(=O)C=C[C@]4(C)[C@H]3CC[C@]12C,-4.87%,
CC[C@H](C)C(=O)O[C@H]1C[C@@H](C)C=C2C=C[C@H](C)[C@H](CC[C@@H]3C[C@@H](O)CC(=O)O3)[C@H]21,-14.4%,
C=C1c2c(Cl)ccc(O)c2C(O)=C2C(=O)[C@@]3(O)C(O)=C(C(N)=O)C(=O)[C@@H](N(C)C)[C@@H]3[C@@H](O)[C@H]12,-20.1%,
COc1cc(N)c(Cl)cc1C(=O)NC1CCN(CCCOc2ccc(F)cc2)CC1OC (configuration not stated),-20%,
COc1cc2nccc(Oc3ccc(NC(=O)NC4CC4)c(Cl)c3)c2cc1C(N)=O,-19%,
